Assay [1] concerns the target Thyrotropin receptor (Homo sapiens) (UniProt P16473). As to the kind of experiment: qHTS assay to identify small molecule antagonists of the thyroid stimulating hormone receptor (TSHR) signaling pathway (AID 1259385; calls by dose curve; also: nearly all actives have a fitted effect of over 20% in size). The gist of the method: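 TSHR-HEK293 cells (800/well) plated 18 h, then compounds with Ro20-1724 and TSH at 1.5 ng/mL final, 30 min at room temperature. cAMP quantified by HTRF (cAMP-d2/anti-cAMP-cryptate, 1 h); 15 concentrations in triplicate.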
A general note: qHTS replaces the single test concentration by a dilution series.

Assay [2] can be described thus: qHTS assay to identify small molecule agonists of the estrogen receptor alpha (ER-alpha) signaling pathway in the presence of an antagonist - cell viability counter screen (AID 1259386).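 Also: series mostly up to about 92 µM; cells exposed to compounds for 22 h at 37 °C before the viability read; nearly all actives have a fitted effect of over 30% in size.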 The gist of the method:
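Cells are starved of estrogens for 5 days in charcoal-stripped serum, seeded for 24hr and co-treated with ICI-182,780 (10.0nM final) and test compounds. After 22hr at 37C, viability is read as CellTiter-Fluor fluorescence.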

A short description of assay [3]: qHTS assay to identify small molecule antagonists of the progesterone receptor (PR) signaling pathway - cell viability counter screen (AID 1346798). Also: series mostly up to about 92 µM; nearly all actives have a fitted effect of over 50% in size. The essentials: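 PR-UAS-bla HEK293T cells in medium with 2% charcoal-stripped FBS were treated with compounds plus R5020 for 16 hr at 37C. Cell viability was then read by CellTiter-Glo luminescence after 30 min at room temperature in the same wells.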

Assay [4] in a line: qHTS assay to identify small molecule agonists of the progesterone receptor (PR) signaling pathway - cell viability counter screen (AID 1346799; calls by dose curve; also: nearly all actives have a fitted effect of over 45% in size). The essentials: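 PR-UAS-bla HEK293T cells, 3,000 per well in medium with 2% charcoal-stripped FBS, were preincubated 6 hr at 37C, then exposed to compounds for 16 hr; viability was read as CellTiter-Glo luminescence after 30 min at room temperature.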

The nature of assay [5]: qHTS assay to identify small molecule antagonists of the TGF-beta/Smad signaling pathway - cell viability counter screen (AID 1346824). Also: nearly all actives have a fitted effect of over 50% in size. The gist of the method: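 SBE-bla HEK 293T cells, incubated overnight, then compound plus 0.25 ng/mL TGF-beta1 (stock added) for 5 hr at 37 C. Viability was read in the same wells by CellTiter-Glo luminescence after 30 min at room temperature.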

The nature of assay [6]: qHTS assay to identify small molecule agonists of the TGF-beta/Smad signaling pathway - cell viability counter screen (AID 1346829). Also: nearly all actives have a fitted effect of over 45% in size. Also: potency is read from the fitted curve at half-maximal effect. The essentials: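 Tox21 qHTS format: SBE-bla HEK 293T cells treated with DMSO-dissolved compounds for 5 hr; CellTiter-Glo luminescence after 30 min at room temperature.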
Assay [7] can be described thus: qHTS assay to identify small molecule agonists of the TGF-beta/Smad signaling pathway (AID 1346859; active = well fitted activation curve with a large enough effect in the signal ratio in the repeat runs, not every such curve was filed as active; the % refers to the signal ratio; also: series mostly up to about 77 µM). The gist of the method:
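HEK 293T cells stably carrying a beta-lactamase reporter driven by the Smad binding element were seeded overnight, exposed to DMSO-dissolved compounds for 5 hr at 37 C, 5% CO2, then loaded with FRET substrate for 2 hr at room temperature.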

The target in assay [8] is Thyrotropin-releasing hormone receptor (Homo sapiens) (UniProt P34981). The assay can be described thus: qHTS assay to identify small molecule antagonists of the thyrotropin-releasing hormone receptor (TRHR) signaling pathway (AID 1346877; active = well fitted inhibition curve with a large enough effect in the repeat runs, not every such curve was filed as active; also: series mostly up to about 51 µM). The essentials: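 Cells (TRHR-HEK293) are plated and kept 18 h at 37 °C/5% CO2. A calcium-sensitive dye is added for 2 h, compound follows for 5 min at room temperature, and TRH is then given at 1 nM final.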
Sequence of Thyrotropin-releasing hormone receptor (Homo sapiens) (P34981 whole entry, looked up): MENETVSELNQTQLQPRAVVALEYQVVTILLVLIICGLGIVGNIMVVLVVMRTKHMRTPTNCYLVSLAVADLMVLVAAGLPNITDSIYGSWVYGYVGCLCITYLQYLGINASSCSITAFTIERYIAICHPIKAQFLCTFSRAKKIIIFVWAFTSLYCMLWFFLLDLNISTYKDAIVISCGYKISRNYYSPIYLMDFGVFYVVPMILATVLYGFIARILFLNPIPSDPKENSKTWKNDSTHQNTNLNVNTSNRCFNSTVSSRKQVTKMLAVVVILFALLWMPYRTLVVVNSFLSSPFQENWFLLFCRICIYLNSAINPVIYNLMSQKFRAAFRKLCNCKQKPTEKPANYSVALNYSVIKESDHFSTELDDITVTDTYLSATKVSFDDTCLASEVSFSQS

The target is the same in assay [9]. As to the kind of experiment: qHTS assay to identify small molecule agonists of the thyrotropin-releasing hormone receptor (TRHR) signaling pathway (AID 1346891; calls by dose curve; also: series mostly up to about 58 µM). The essentials:
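TRHR-expressing HEK293 cells were plated 18 h at 37 °C/5% CO2, loaded with calcium dye 2 h at 37 °C, then given compound in DMSO; fluorescence was read kinetically for 3 min at 1 s intervals.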

The nature of assay [10]: Caspase-3/7 induction in HepG2 cells by small molecules, qHTS assay (AID 1346978). Also: nearly all actives have a fitted effect of over 15% in size. The gist of the method: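 Wild-type HepG2 cells, 2,000/well, settled 5 hr at 37 C and 5% CO2, then compound-treated for 17 hr; caspase-3/7 activity read by luminescent Caspase-Glo 3/7 after 30 min at room temperature.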
A short description of assay [11]: Caspase-3/7 induction in CHO-K1 cells by small molecules, qHTS cell viability counter screen (AID 1346979). Also: nearly all actives have a fitted effect of over 35% in size. Also: potency is read from the fitted curve at half-maximal effect. The essentials: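 Wild-type CHO-K1 cells were seeded at 1,500 per well, rested 5hr at 37 C, then exposed to compounds in DMSO. After 16hr, CellTiter-Fluor reagent was added and fluorescence read 1hr later as the viability measure.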
Assay [12] can be described thus: Caspase-3/7 induction in CHO-K1 cells by small molecules, qHTS assay (AID 1346980). Also: nearly all actives have a fitted effect of over 15% in size. The essentials: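 Wild-type CHO-K1 cells exposed to compounds for 17hr at 37 C, 5% CO2. Caspase-3/7 activity then measured by Caspase-Glo 3/7 luminescence after 30min at room temperature.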
Assay [13] is described as follows: Caspase-3/7 induction in HepG2 cells by small molecules, qHTS cell viability counter screen (AID 1346981). Also: series mostly up to about 92 µM; nearly all actives have a fitted effect of over 30% in size. The essentials: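 Steps: seed 2,000 HepG2 cells per well; incubate 5 hr at 37 C; pin-add compounds in DMSO; incubate 16 hr; add CellTiter-Fluor; after 1 hr at 37 C and 5% CO2, read fluorescence.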
Assay [14] concerns the target Nuclear receptor subfamily 1 group I member 2 (Homo sapiens) (UniProt O75469). The assay can be described thus: Human pregnane X receptor (PXR) small molecule agonists, qHTS assay (AID 1346982). Also: nearly all actives have a fitted effect of over 35% in size. Also: potency is read from the fitted curve at half-maximal effect. The essentials: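 Agonist mode qHTS: PXR-Luc HepG2 cells plated 5 hr before DMSO-dissolved compounds were pinned in, cultured 24 hr at 37 C, 5% CO2; ONE-Glo luminescence readout.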

The target in assay [15] is Cytochrome P450 2D6 (Homo sapiens) (UniProt P10635). As to the kind of experiment: Cytochrome P450 Family 2 Subfamily D Member 6 (CYP2D6) small molecule antagonists: luciferase reporter qHTS assay (AID 1671196). Also: nearly all actives have a fitted effect of over 50% in size. Also: potency is read from the fitted curve at half-maximal effect. The gist of the method: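 P450-Glo format: CYP2D6 converts a proluciferin substrate to luciferin in an NADPH-driven reaction lasting 1 h at room temperature. Light output, proportional to CYP2D6 activity, reflects interference by test chemicals.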
Sequence of Cytochrome P450 2D6 (Homo sapiens) (P10635 whole entry, looked up): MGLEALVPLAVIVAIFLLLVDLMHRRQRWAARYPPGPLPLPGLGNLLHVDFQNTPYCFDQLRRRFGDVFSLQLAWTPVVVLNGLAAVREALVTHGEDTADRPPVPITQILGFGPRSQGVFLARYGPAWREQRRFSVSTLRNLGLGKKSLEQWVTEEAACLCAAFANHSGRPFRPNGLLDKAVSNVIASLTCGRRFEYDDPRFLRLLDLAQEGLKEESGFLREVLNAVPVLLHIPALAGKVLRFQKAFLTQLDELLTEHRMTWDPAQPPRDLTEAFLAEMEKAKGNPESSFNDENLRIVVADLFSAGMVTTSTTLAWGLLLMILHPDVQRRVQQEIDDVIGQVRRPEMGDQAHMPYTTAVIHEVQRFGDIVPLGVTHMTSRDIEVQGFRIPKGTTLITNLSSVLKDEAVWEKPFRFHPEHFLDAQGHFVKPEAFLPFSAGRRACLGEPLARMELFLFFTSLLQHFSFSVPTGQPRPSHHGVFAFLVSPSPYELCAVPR
For orientation: Reporter assays use an easily measured gene product as a stand-in for the process of interest.

Assay [16] concerns the target Progesterone receptor (Homo sapiens) (UniProt P06401). The assay can be described thus: qHTS assay to identify small molecule agonists of the progesterone receptor (PR) signaling pathway (AID 1346784; calls by dose curve; also: nearly all actives have a fitted effect of over 30% in size). The gist of the method:
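PR-UAS-bla HEK 293T cells carrying a UAS-driven beta-lactamase reporter were seeded in medium with 2% charcoal-stripped FBS, preincubated 6 hr at 37C, then exposed to compounds in DMSO for 16 hr; agonism was read by LiveBLAzer B/G FRET fluorescence.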

The target is the same in assay [17]. As to the kind of experiment: qHTS assay to identify small molecule antagonists of the progesterone receptor (PR) signaling pathway (AID 1346795; active = well fitted inhibition curve with a large enough effect in the signal ratio in the repeat runs, not every such curve was filed as active; the % refers to the signal ratio). The essentials: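 PR-UAS-bla HEK293T cells carrying a UAS-driven beta-lactamase reporter were plated in medium with 2% charcoal-stripped FBS and rested 6 hr at 37C. Compounds were added with 1 nM R5020 (final) for 16 hr, then FRET substrate loaded 2 hr at room temperature.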

Assay [18] has as its target Nuclear receptor subfamily 1 group I member 2 (Homo sapiens) (UniProt O75469). As to the kind of experiment: CYP3A4 induction through human pregnane X receptor (PXR) by small molecules, qHTS assay (AID 1346984). Also: nearly all actives have a fitted effect of over 40% in size. The essentials:
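Steps: seed DPX-2 cells, 5 hr at 37C; pin-transfer compounds; 24 hr at 37C; add Luciferin-IPA (3uM final), 3 hr at 37C; add One-Glo, 30 min RT; read luminescence.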

The target is the same in assay [19]. As to the kind of experiment: Human pregnane X receptor (PXR) activation by small molecules, qHTS assay (AID 1346985). Also: nearly all actives have a fitted effect of over 40% in size. Also: potency is read from the fitted curve at half-maximal effect. The gist of the method: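 DPX-2 cells (HepG2 co-transfected with a PXR response element and a CYP3A4-promoter luciferase construct) were seeded at 2,000 per well, rested 5 hr at 37C, then exposed to DMSO-dissolved compounds for 24 hr. Activation was read as luciferase luminescence.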

Assay [20] is described as follows: Human pregnane X receptor (PXR) small molecule agonists, qHTS cell viability counter screen (AID 1346977). Also: nearly all actives have a fitted effect of over 50% in size. The gist of the method:
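PXR-Luc HepG2 cells in medium with 5% charcoal-stripped FBS were pre-incubated 5hr, then exposed to compounds for 24hr at 37C. Viability was read in the same wells by CellTiter-Fluor fluorescence, reagent added after 23hr with a 1hr incubation.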

“And” between values parts separate entries of the source, which are not always exact repeats. Equal entries are not always repeated. Records with an inconclusive call do not appear. More than one record can exist for a structure, and the calls need not agree. The source made the active and inactive calls. Unless noted, calls follow the shape of the dose curve; as a rule, active = well fitted curve in the direction sought with a large enough effect in the repeat runs; inconclusive = weak or mixed curves; inactive = no such curve, though single readings can be large; an effect the other way counts as inactive or inconclusive.

The source of these data is PubChem BioAssay (Tox21).

Sequence of Nuclear receptor subfamily 1 group I member 2 (Homo sapiens) (O75469 whole entry, looked up): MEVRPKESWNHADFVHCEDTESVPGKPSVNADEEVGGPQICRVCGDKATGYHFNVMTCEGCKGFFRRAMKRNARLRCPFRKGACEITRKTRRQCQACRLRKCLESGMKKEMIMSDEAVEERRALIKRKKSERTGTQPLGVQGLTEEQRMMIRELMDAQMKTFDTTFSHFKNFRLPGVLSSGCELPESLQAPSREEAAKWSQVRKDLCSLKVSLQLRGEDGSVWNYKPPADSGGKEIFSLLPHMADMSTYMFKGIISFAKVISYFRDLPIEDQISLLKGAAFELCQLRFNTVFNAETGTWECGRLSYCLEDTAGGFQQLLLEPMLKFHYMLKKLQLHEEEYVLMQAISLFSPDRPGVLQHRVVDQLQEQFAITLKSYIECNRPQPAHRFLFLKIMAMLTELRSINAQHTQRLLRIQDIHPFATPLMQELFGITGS
Sequence of Progesterone receptor (Homo sapiens) (P06401 whole entry, looked up): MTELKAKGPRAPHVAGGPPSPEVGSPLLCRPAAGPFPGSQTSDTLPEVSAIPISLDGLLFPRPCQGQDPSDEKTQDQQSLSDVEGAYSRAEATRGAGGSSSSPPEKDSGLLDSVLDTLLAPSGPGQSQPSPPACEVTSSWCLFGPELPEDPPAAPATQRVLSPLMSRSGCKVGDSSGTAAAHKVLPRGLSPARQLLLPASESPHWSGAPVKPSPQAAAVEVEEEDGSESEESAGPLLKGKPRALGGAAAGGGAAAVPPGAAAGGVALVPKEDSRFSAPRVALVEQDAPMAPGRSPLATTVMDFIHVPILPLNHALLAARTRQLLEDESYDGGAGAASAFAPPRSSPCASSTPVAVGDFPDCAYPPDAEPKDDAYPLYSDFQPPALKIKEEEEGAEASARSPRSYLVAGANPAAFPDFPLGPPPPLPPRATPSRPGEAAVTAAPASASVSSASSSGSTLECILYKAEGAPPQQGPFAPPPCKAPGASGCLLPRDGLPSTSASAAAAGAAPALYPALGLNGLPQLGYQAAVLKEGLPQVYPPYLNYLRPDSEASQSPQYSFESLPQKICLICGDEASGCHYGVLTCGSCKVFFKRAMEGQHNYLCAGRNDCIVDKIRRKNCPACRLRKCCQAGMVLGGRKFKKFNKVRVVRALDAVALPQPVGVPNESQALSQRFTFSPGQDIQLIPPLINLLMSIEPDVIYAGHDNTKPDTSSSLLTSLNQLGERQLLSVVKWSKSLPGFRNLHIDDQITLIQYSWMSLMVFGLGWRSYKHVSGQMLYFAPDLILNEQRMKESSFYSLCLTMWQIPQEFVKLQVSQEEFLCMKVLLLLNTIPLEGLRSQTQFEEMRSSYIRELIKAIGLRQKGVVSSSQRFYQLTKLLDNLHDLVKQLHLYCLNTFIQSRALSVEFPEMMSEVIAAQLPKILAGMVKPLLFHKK
Sequence of Thyrotropin receptor (Homo sapiens) (P16473 whole entry, looked up): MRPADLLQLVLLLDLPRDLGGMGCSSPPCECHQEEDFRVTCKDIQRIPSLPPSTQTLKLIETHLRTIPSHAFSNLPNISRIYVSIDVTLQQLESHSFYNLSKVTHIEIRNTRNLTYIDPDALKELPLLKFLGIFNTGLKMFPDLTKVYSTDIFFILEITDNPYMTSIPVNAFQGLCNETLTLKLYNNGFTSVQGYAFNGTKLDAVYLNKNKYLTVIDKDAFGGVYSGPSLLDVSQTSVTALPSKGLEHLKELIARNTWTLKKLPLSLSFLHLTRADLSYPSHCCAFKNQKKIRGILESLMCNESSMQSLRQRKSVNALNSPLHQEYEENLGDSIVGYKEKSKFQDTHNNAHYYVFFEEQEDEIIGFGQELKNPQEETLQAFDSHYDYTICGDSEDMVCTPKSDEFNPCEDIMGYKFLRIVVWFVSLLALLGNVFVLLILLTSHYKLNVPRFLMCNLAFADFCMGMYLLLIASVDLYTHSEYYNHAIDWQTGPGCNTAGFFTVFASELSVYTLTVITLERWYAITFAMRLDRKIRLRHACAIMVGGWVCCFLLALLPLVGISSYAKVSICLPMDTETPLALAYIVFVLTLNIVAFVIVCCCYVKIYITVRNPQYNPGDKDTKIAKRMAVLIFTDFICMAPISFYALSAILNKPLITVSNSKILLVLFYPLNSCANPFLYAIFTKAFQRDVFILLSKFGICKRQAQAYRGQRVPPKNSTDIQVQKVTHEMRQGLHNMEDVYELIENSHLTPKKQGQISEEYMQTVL

`CCCCOCCOCCSC#N`: the compound was classed as inactive in [1], in [7], in [8] and in assay [12]. In addition, the Potency entry in assay [2], in assay [3], in assay [4], in assay [5], in assay [6] and in [9] was “inactive” in each case. Further, the Potency result in assay [10], in [11], in [13] and in assay [15] was “inactive” each time. Also, the Potency in [14] was 32.3 µM (active) and 26.8 µM (active).
As to `CC(C)(C)CC(C)(C)c1ccc(O)c(-n2nc3ccccc3n2)c1`, the compound was classed as inactive in assay [1], in assay [7], in [8] and in [12]. Also, the Potency entry in [2], in assay [16], in [17], in [9], in assay [10] and in assay [11] was “inactive” in each case. The Potency result in assay [18] was “inactive”. Besides, the Potency in assay [6] was 44.3 µM (active) and inactive; in [14], 27.7 µM (active) and 11.9 µM (active); in assay [19], 7.94 µM (active); in assay [15], 40.5 µM (active) and inactive.
On to `COc1cc2c(c(OC)c1OC)-c1ccc(OC)c(=O)cc1[C@@H](NC(C)=O)CC2`, for which the Potency result in [2], in [16], in assay [5], in assay [6], in assay [20] and in assay [10] was “inactive” throughout. Further, the Potency result in assay [15] was “inactive”. Further, the compound was called inactive in [7] and in [12]. The Potency in assay [11] was 381 nM (active) and 43.3 nM (active) and 298 nM (active); in assay [14] it was 2.14 µM (active) and 5.4 nM (active).
Turning to `Nc1cccc(N)c1`, the Potency entry in [2], in assay [5], in assay [6], in assay [9], in [10] and in assay [11] was “inactive” each time. The Potency result in assay [13] was “inactive”. Also, the compound was called inactive in [7], in assay [8] and in assay [12]. Besides, the Potency in assay [14] is 54.4 µM (active) and inactive; in [15], 39.8 µM (active) and 31.3 µM (active) and inactive.
On to `NC(N)=NC(N)=NCCc1ccccc1`, for which the result in assay [1], in [7] and in assay [12] was inactive. The Potency result in assay [2], in assay [16], in assay [17], in [5], in assay [6] and in assay [10] was “inactive” in each case. The Potency result in [11], in assay [13], in assay [14], in [18] and in [19] was “inactive” throughout. In [15], the Potency was 5 µM (active) and 10 µM (active) and 8.71 µM (active).
With `CC1(C)O[C@@H]2[C@@H](CO[C@@]3(COS(N)(=O)=O)OC(C)(C)O[C@@H]23)O1`, the outcome in assay [1], in assay [7], in [8] and in assay [12] was inactive. For the same compound, the Potency result in [2], in assay [16], in assay [17], in [5], in assay [6] and in assay [9] was “inactive” each time. For the same compound, the Potency result in assay [10], in assay [11], in [14], in assay [18], in assay [19] and in assay [15] was “inactive” in each case.
Take `CC(O)COc1ccccc1` (centres undefined): the compound was called inactive in assay [1], in assay [7] and in assay [12]. Moreover, the Potency result in assay [2], in [16], in assay [17], in assay [5], in assay [6] and in [10] was “inactive” each time. The Potency result in assay [11], in assay [14], in [18], in assay [19] and in [15] was “inactive” in each case.
Regarding `CC(=O)/C=C/C1=C(C)CCCC1(C)C`, the Potency entry in assay [2], in assay [16], in assay [17], in [3], in assay [5] and in [6] was “inactive” throughout. The Potency entry in [9], in assay [20], in assay [10], in assay [11], in assay [13] and in assay [15] was “inactive” throughout. The compound was classed as inactive in assay [7], in assay [8] and in [12]. In assay [14], the Potency is 55.5 µM (active) and 17.2 µM (active) and 21.7 µM (active).
